According to PubChem BioAssay AID1494157 (National Center for Advancing Translational Sciences (NCATS), 2020):
Inconclusive results are not listed. Active and inactive are the calls of the source. Calls come from the whole dose curve.

Assay: Confirmatory qHTS for inhibitors of MERS-S pseudo-typed particle cell entry
Conditions: MERS-S pseudotyped particle entry, luciferase reporter; series mostly up to 57.1 µM; activity change, negative = inhibition: at the top concentration
For O=c1c(C2CC(c3ccc(-c4ccc(Br)cc4)cc3)Cc3ccccc32)c(O)sc2ccccc12 (stereo not drawn), the Potency was 9.61 µM (active).
In the case of OCCN1CCN(CC/C=C2/c3ccccc3Sc3ccc(C(F)(F)F)cc32)CC1, the Potency is reported as 12.1 µM (active).
In the case of CC(=O)OCC1=C(C(=O)O)N2C(=O)[C@@H](NC(=O)Cc3cccs3)[C@H]2SC1, the “activity change, negative = inhibition” value is reported as 0% (inactive).
In the case of C[C@@H]1CCO[C@H]2Cn3cc(C(=O)NCc4ccc(F)cc4F)c(=O)c(O)c3C(=O)N12, the Potency is reported as 0.0043 µM (active).
In the case of CN1CCC(=C2c3ccccc3C=Cc3ccccc32)CC1, the Potency is reported as 19.2 µM (active).
In the case of Nc1ccn([C@@H]2O[C@H](CO)[C@@H](O)C2(F)F)c(=O)n1, the Potency is reported as 0.215 µM (active).
With COc1cccc2c1C(=O)c1c(O)c3c(c(O)c1C2=O)C[C@@](O)(C(=O)CO)C[C@@H]3O[C@H]1C[C@H](N)[C@H](OC2CCCCO2)[C@H](C)O1 (stereo partly drawn) the “activity change, negative = inhibition” value was -19.3% (inactive).
In the case of CCOc1cc2ncc(C#N)c(Nc3ccc(OCc4ccccn4)c(Cl)c3)c2cc1NC(=O)/C=C/CN(C)C, the activity change, negative = inhibition is reported as -18.9% [at 11.2 µM] (inactive).
In the case of CCc1c2c(nc3ccc(OC(=O)N4CCC(N5CCCCC5)CC4)cc13)-c1cc3c(c(=O)n1C2)COC(=O)[C@]3(O)CC, the Potency is reported as 15.2 µM (active).
With CCn1cc(C(=O)O)c(=O)c2cc(F)c(N3CCNC(C)C3)c(F)c21 (stereo not drawn) the “activity change, negative = inhibition” value was 0% (inactive).
In the case of COc1ccc(Cc2nccc3cc(OC)c(OC)cc23)cc1OC, the Potency is reported as 4.82 µM (active).
With Cc1cc(-n2c(=O)[nH]c(=O)n(C)c2=O)ccc1Oc1ccc(S(=O)(=O)C(F)(F)F)cc1 the Potency was 6.81 µM (active).
For CN(C)CC/C=C1\c2ccccc2Sc2ccc(Cl)cc21, the Potency was 8.57 µM (active).
